# Screening data (PubChem BioAssay)
# esBAF inh: inhibitors of esBAF chromatin remodeling in mouse ES cells. 2% of 350,000 active. reporter increase, % at 12.5 µM. AID 602393. Bmi1-luciferase knock-in reporter, 24 h; 100% = twice the neutral-well signal; in the data active means activation above about 40%; inconclusive means no clear call, values can overlap the other calls;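 further: 0% = median of the plate's neutral control wells and 100% = double that signal; a rise in the Bmi1 reporter signal indicates esBAF inhibition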
# SKN-1 block: C. elegans SKN-1 inhibition; C. elegans VP596 Pgst-4::GFP/RFP ratio, acrylamide-induced, 24 h; inhibition, % at 21.8 µM; 0.49% of 360,000 active; AID 624304;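 active means interference check ratio from 0.5 to 1.5 plus GFP to RFP signal ratio inhibition reaching or exceeding a fixed threshold, cut at about 30% in these data, passing the limit was not always enough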
# NR3A LBD binder: modulators (binders) of human NR3A ligand-binding domain; NR3A LBD differential scanning fluorimetry, Tm shift; 0% = protein alone, 100% = glycine-bound protein; Tm shift relative to glycine control, % at 25 µM; 2.5% of 340,000 active;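 active means melting temperature shift of at least 10% of the positive control shift, at one fixed dose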
# Vif imaging: inhibitors of HIV Vif; inhibition, % at 7.49 µM; HEK293T cells, Vif self-association by quenched fluorescence, imaging, 24 h; 0.35% of 340,000 active; in the data active means inhibition above about 50%, passing the limit was not always enough; inconclusive means no clear call, values can overlap the other calls; inactive means below about 31%
# NadD inh: inhibitors of Staphylococcus aureus NadD; purified NadD enzyme, colorimetric absorbance read-out; inhibition, % at 20 µM; 0.78% of 360,000 active; AID 602399; in the data active means inhibition above about 26%
# SMARCA2 activ: activators of SMARCA2 function | 1% of 370,000 active | activation, % at 9.1 µM | MG213 cells, MMTV-luciferase reporter, dexamethasone, overnight; in the data active means activation above about 7.8%;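 further: 0% = vehicle wells and 100% = reference activator wells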
# Numbers without * were called inactive; ? = inconclusive; . = not tested or not shown. Shown are actives, neighbours in structure and some others; about 5.2% of the full set was active somewhere.
SMILES,esBAF inh,SKN-1 block,NR3A LBD binder,Vif imaging,NadD inh,SMARCA2 activ
O=C(Nc1cccc(NC(=O)c2ccco2)c1)c1cccc(Br)c1,4,6,15*,19,3,-1
O=C(C[C@@H]1CC[C@@H]2[C@H](COC[C@H](O)CN2Cc2cc(F)ccc2F)O1)N1CCc2ccccc2C1,30,.,.,.,.,.
CC(/C=C1\SC(=S)N(CCC(=O)Nc2ccc(O)cc2)C1=O)=C\c1ccccc1,5,11,14*,-16,21,-3
COc1cc(/C=C2\C(=O)N(C)C(=S)N2C)ccc1O,2,2,-4,.,-2,4
Cc1[nH]n(-c2cccc3ccccc23)c(=O)c1C=Nc1ccc2[nH]c(=O)[nH]c2c1,.,41*,-2,1,5,1
CCN(CC)c1ccc(NC(=O)c2cccnc2)c(C)c1,1,-13,-1,7,-2,2
COc1ccc2c(C(=O)c3ccc(C)cc3)n(Cc3ccc(C(N)=O)cc3)[n+]([O-])c2c1,101*,-5,-1,4,-2,4
C/C(=N\N1CCN(c2ccccc2)CC1)c1ccc(O)cc1,8,11,10*,4,-5,1
COc1ccc(NC(=O)Nc2ccc3c(c2)CCC3)cc1,52*,14,14*,2,-6,3
O=C(NN=Cc1cc([N+](=O)[O-])ccc1O)c1cccc2ccccc12,.,7,1,11,7,-3
COc1ccc(NC(=O)CSc2nnc(NC(=O)c3ccc(S(=O)(=O)N4CCOCC4)cc3)s2)cc1,.,11,31*,6,6,-3
CC(=O)Oc1ccc(/C=C2/CCc3ccccc3C2=O)cc1,52*,11,-6,16,-10,1
COc1ccc2c(c1)c[n+](C)c1c3cc(OC)c(OC)cc3ccc21,.,4,.,.,5,4
C[C@@H]1CN([C@H](C)CO)C(=O)c2cc(NS(C)(=O)=O)ccc2O[C@@H]1CN(C)Cc1ccccc1,-1,.,.,.,.,.
Cc1ccc2c(c1)COc1c3ccc(C(=O)N4CCCCC4)cc3nn1-2,26,17,-1,-13,2,5
Cc1ccc(Nc2nc(N)nc(CN3CCN(c4ccccc4)CC3)n2)cc1Cl,10,33,2,-11,11,-4
COc1cccc(NC(=O)N[C@@H]2CC[C@@H](CC(=O)NCc3ccncn3)O[C@H]2CO)c1,-3,.,.,.,.,.
O=C(Nc1ccccn1)c1ccc(Cl)c(S(=O)(=O)N2CCCCCC2)c1,83*,13,-2,-3,-4,1
CCC(C(=O)N1CCOCC1)n1nc(C)n2c(cc3cc(C)ccc32)c1=O (stereo not given),-2,6,11*,2,0,-1
Cc1ccc(C2CCN(C(=O)Nc3ccc(F)cc3)C2)cc1 (stereo not given),63*,0,-1,-2,-1,5
COc1cc(NC(=O)c2ccc3c(c2)OCCO3)ccc1NC(=O)c1ccccc1Cl,12,10,29*,-7,-5,3
Cc1ccc(NC(=O)N2CCCCC2)cc1NC(=O)N1CCCCC1,-3,9,1,-3,-2,-2
COC(=O)c1ccc(NC(=O)CCOc2ccccc2)cc1,.,0,-2,-2,-1,-3
CC=Cc1ccc2n(c1=O)C[C@H]1[C@H](CO)[C@@H](C(=O)NCc3ccccc3)N(CCC(F)(F)F)[C@@H]21 (mixture of isomers),5,.,.,.,.,.
Cc1ccc(S(=O)(=O)N[C@@H]2C=C[C@@H](CC(=O)NC3CCCCC3)O[C@@H]2CO)cc1,-1,.,.,.,.,.
SMILES,esBAF inh,SKN-1 block,NR3A LBD binder,Vif imaging,NadD inh,SMARCA2 activ
C(=N\n1cnnc1)/c1ccccc1OCCOc1ccccc1,61*,5,1,-1,2,2
COc1ccccc1-c1noc(-c2ccncc2)n1,46*,13,0,4,4,1
Cn1c(=O)c2c([nH]c(=S)n2CCCc2ccccc2)n(C)c1=O,-4,-5,4,-4,24,0
C[C@@H]1CCCCO[C@H](CN(C)CC2CCCCC2)[C@H](C)CN([C@H](C)CO)C(=O)c2cc(NS(=O)(=O)c3ccccc3)ccc2O1,2,.,.,.,.,.
COc1ccc(S(=O)(=O)N/N=C\c2ccc3c(c2)OCO3)c(OC)c1,.,0,0,.,-1,-2
C/C=C/c1ccc(OCCCCOc2ccccc2C(C)=O)c(OC)c1,.,4,18*,-5,-3,-1
COc1ccc(CNC(=O)CN2C(=O)NC(c3ccccc3)(c3ccccc3)C2=O)cc1,6,-9,-1,110*,-9,-5
COC(=O)C[C@H]1C=C[C@@H](NC(=O)c2ccccc2)[C@H](CO)O1,-2,.,.,.,.,.
CCCCCC(=O)N1CC2(CC(c3cccc(NC(=O)COc4ccc(Cl)cc4)c3)=NO2)C[C@@H]1C(N)=O (stereo not given in full),7,7,-11,-27,7,-2
O=C(C[C@H]1CC[C@H]2[C@@H](COC[C@H](O)CN2Cc2cccc(Cl)c2)O1)Nc1nccs1,-6,.,.,.,.,.
Cc1ccc(N2C(=O)c3ccccc3C2=O)cc1Cl,19,-9,12*,-13,-3,0
Cc1cc(C)nc(Nc2n[nH]c(-c3ccccc3Br)n2)n1,44*,1,1,3,3,1
O=C(O)c1cnn(-c2nc(-c3ccc(Cl)cc3)cs2)c1C(F)(F)F,76*,7,28*,-2,-12,1
O=c1oc(-c2cccs2)nc2scc(-c3cccs3)c12,64*,1,-1,-10,6,1
CCOc1cc(NC(=O)c2ccco2)c(OCC)cc1NC(=O)c1ccco1,-9,4,1,0,1,0
Cc1noc(C)c1NC(=O)N(C)C[C@@H]1OCCCC[C@H](C)Oc2ccc(NC(=O)Nc3ccc(F)cc3)cc2C(=O)N([C@@H](C)CO)C[C@@H]1C,-6,.,.,.,.,.
Fc1ccc(NC(=S)Nc2ccccc2OC(F)F)cc1Cl,.,0,5,4,-9,3
Cc1cnc(C(=O)OCC(=O)Nc2cc(Cl)cc(Cl)c2)cn1,-6,7,13*,1,-2,-1
COC(=O)c1c(NC(=O)c2cccs2)sc2c1CCC(C)C2 (stereo not given),50*,-2,2,12,-6,0
CCCCOc1ccc(-c2nc(-c3cccnc3)no2)cc1,7,-2,2,.,0,7
Cc1csc(SCCn2c(N3CCN(c4ccccc4)CC3)nc3c2c(=O)[nH]c(=O)n3C)n1,-12,13,0,57*,3,1
CN(CC(=O)Nc1ccc(F)cc1)C(=O)COC(=O)CNC(=O)c1sc2ccccc2c1Cl,-4,4,-13,0,-5,-1
CC(C)OC(=O)CSc1nc2cc3c(cc2cc1C#N)OCO3,59*,34*,0,2,-2,4
CCCN1C(=O)/C(=C/C=C2\N(CC)c3ccccc3C2(C)C)SC1=S,-19,78,6,1,1,3
